PubChem BioAssay AID848 (Columbia University Molecular Screening Center, 2007)
The whole screen tested about 93,000 compounds, of which about 160 (0.17%) were called active. What follows is part of a selection rich in actives, with near analogues and random picks from the rest. A number with no mark means an inactive call.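 Rule for the calls: active = cell count reduction exceeding the screen mean by over 5 SD, scaled to untreated wells per plate (cut at about 78% in these data); inactive = the rest.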

assay: HUVEC nuclei count loss under TNFa – imaging, Hoechst nuclei count, cytotoxicity control for VCAM1 expression modulator project, primary screen (AID 848); conditions: HUVEC TNFalpha-stimulated, at 2 µM, hits give high values;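 note: cells counted after 24 h of TNF alpha exposure following the 1 h pretreatment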

Structure (SMILES)	cell count reduction
C/C(=N\NS(=O)(=O)c1cccc([N+](=O)[O-])c1)c1cc2ccccc2o1	-56%
c1ccc(CSc2ncnc3c2sc2nc(N4CCOCC4)c4c(c23)CCCC4)cc1	-21.4%
Cc1ccc(C)c(NC(=O)C2Cc3ccccc3CN2C(=O)OCc2ccccc2)c1 (stereo not given)	-19.8%
CC1(C)Cc2c(sc3nc(SCC(=O)NCc4ccccc4)n(-c4ccccc4)c(=O)c23)CS1	-2.4%
CC(=O)N1CCCc2cc(S(=O)(=O)CCC(=O)N3CCN(c4ccccc4)CC3)ccc21	-22.4%
CCOC(=O)C1=C(C)Nc2sc(C(=O)c3ccc(Br)cc3)c(N)c2C1c1ccc(C(=O)OC)cc1 (stereo not given)	-15.9%
Cc1cccc(N2CCN(S(=O)(=O)c3ccc4[nH]c(=O)c(=O)[nH]c4c3)CC2C)c1 (stereo not given)	-4.3%
CCC(c1nnnn1C(C)(C)C)N(Cc1cc2cccc(C)c2n2nnnc12)C1CCCC1 (stereo not given)	-17%
Cc1cccc(N(C(=O)c2ccc(CN3CCOCC3)o2)C(C(=O)NC2CCCCC2)c2ccc(F)cc2)c1 (stereo not given)	-36.1%
CSCc1cc(N(C)C)nc(SCc2ccc(Cl)cc2Cl)n1	-3%
COc1ccc2c(Cl)c(C(=O)NCc3ccco3)sc2c1	-12%
O=C(Nc1ccccc1)c1ccc2nsnc2c1	5.4%
COc1cc(OC)cc(C(=O)NC(=S)N2CCN(c3ccc(C(F)(F)F)cc3[N+](=O)[O-])CC2)c1	-5.1%
Cc1cc2[nH]ncc2cc1NC(=S)NC(=O)c1ccccc1	-6%
Cc1cc(C)c2cc(CN(Cc3nnnn3Cc3ccc(F)cc3)C3CCCC3)c(=O)[nH]c2c1	-8.7%
COc1ccc(-c2c(C(C)=O)c(C)nc3sc4c(=O)n(-c5ccc(C)cc5)nnc4c23)cc1	-14.8%
CC(C)(C)c1ccc(OC2=CS(=O)(=O)c3ccccc32)cc1	-12%
CCCCNC(=O)CSc1nc2ccc(NC(=O)CSc3nnc(COc4ccccc4C)n3C)cc2s1	-20.8%
O=C(CCl)NNc1cccc(Cl)n1	-9%
O=C(CSc1ccc(/C=N/NC(=O)c2cccc(F)c2)o1)Nc1ccccc1	-19.1%
COCCCNCC(=O)Nc1sc(C)c(C)c1C(=O)OC	-27.9%
CC(C)(C)NS(=O)(=O)c1ccc(NC(=O)NC2CCCCC2)cc1	2.5%
O=C(Nc1cc(C(F)(F)F)ccc1Cl)c1cc2nc3c(c(C(F)(F)F)n2n1)CCCC3	-32.1%
O=C(/C=C/c1ccco1)Nc1ccc(Oc2ccccc2)cc1	-16.8%
C=CCn1c(-c2ccc(Cl)cc2)ccc(C#N)c1=O	4.1%
